Sampled rows, rich in hits. Any-hit rate of the full collection: about 19%.
DT40 TDP1 no CPT: qHTS for Inhibitors of human tyrosyl-DNA phosphodiesterase 1 (TDP1): qHTS in cells in absence of CPT; DT40 Tdp1-/- hTDP1 cells, no CPT, ATP luminescence, 48 h; AID 686978, 2013; actives 15% (n = 420,000); Potency, µM (doses to about 46.2 µM), inactives show at the highest dose activity change, negative = growth inhibition, hits mostly inhibitors; further: potency means the concentration at half of the fitted maximal effect; nearly all actives have a fitted effect of over 55% in size
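DT40 Tdp1-/-;hTDP1 cells, no CPT (DMSO vehicle only), 400 cells/well; compounds pin-transferred; ≥48 hr, 37 °C; CellTiter-Glo 30 min RT dark, luminescence read.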
TDP1 cell CPT: growth inhibition of DT40 Tdp1-/-;hTDP1 cells with camptothecin (screen for TDP1 inhibitors); chicken DT40 Tdp1-/-;hTDP1 cells + 20 nM CPT, ATP luminescence, 48 h; Potency, µM (top dose mostly 46.2 µM), inactives show at the highest dose activity change, negative = growth inhibition, hits mostly inhibitors; actives 12% (n = 420,000); AID 686979; further: potency means the concentration at half of the fitted maximal effect; nearly all actives have a fitted effect of over 55% in size
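Chicken DT40 Tdp1-/- cells stably complemented with human TDP1 were seeded at 400 cells/well in medium containing 20 nM camptothecin, exposed to pin-transferred compounds, and grown at 37 °C for at least 48 hr. Viability was read as ATP luminescence.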
IL1B secr inh: blocks inflammasome-driven IL-1 beta release; THP-1 LPS/ATP IL-1B secretion, AlphaLISA, 16 h; hits give low values; activity change, % at 57.5 µM; actives 4.7% (n = 360,000); in the data active means activity change below about -50%; inconclusive means mostly about -30% to -49%
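THP-1 cells pretreated 1 hr with compounds (up to 57.5 uM final), then stimulated with LPS (250 ng/mL final) plus ATP (1.25 mM final); secreted IL-1B measured by AlphaLISA after 16 hr, decreased signal indicating inhibition.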
HT1080NT lethal: kills 2HG-producing HT-1080-NT fibrosarcoma cells; HT-1080-NT fibrosarcoma viability, CellTiter-Glo ATP luminescence, 48 h; Potency, µM (doses to about 46.1 µM), for inactives: at the top dose activity, negative = less viability, hits mostly cytotoxic; actives 1.6% (n = 360,000);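 further: NT is the 2HG producing partner of a matched IDH1 knockdown line; potency means the concentration at half of the fitted maximal effect; 0% = DMSO-treated cells and -100% = media-only wells without cells; nearly all actives have a fitted effect of over 55% in size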
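Compounds were tested in concentration-response format on HT-1080-NT cells for 48 hours at 37 degrees C. Cell viability came from CellTiter-Glo luminescence; curves were classified by r2, response magnitude and activity.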
HT1080 IDH1KD tx: kills HT-1080 cells with IDH1 knockdown; actives 2% (n = 360,000); HT-1080 IDH1 knockdown viability, ATP luminescence, 48 h; Potency, µM (top dose mostly 46.1 µM), for inactives: at the highest dose activity, negative = toxicity, hits mostly cytotoxic;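 further: potency means the concentration at half of the fitted maximal effect; 0% = DMSO wells and -100% = cell-free medium wells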
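Viability of IDH1-knockdown HT-1080 fibrosarcoma cells was assessed by CellTiter-Glo after 48 h at 37 °C with titrated compound; concentration-effect curves were classified by fit quality and response size.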
Active calls of the source: *; ? = inconclusive; . = no result given; [ ] = dose if it differs, or a comment. Unless noted, the call rests on the fitted dose curve; in most records, active means well fitted curve in the direction sought with a large enough effect; inconclusive means small, poorly fitted or top-dose-only effect, or another doubt; inactive means no such curve, though single readings can be large; an effect the other way counts as inactive or inconclusive. Unless noted, on the % scale 0 is the no-effect control and ±100 the full control effect.

SMILES | DT40 TDP1 no CPT | TDP1 cell CPT | IL1B secr inh | HT1080NT lethal | HT1080 IDH1KD tx
CCn1ncc(Br)c1C(=O)NC1CCCCCCC1 | -17% | ? | 0 | -3% | -1%
C=CCN(CC=C)C(=O)Nc1ccc2nc(C)sc2c1 | 21µM* | -25% | 15 | 10% | 16%
CC(C)C(=O)Nc1nnc(S(=O)(=O)N(C)c2ccc(Cl)cc2)s1 | -17% | -3% | -11 | -19% | -1%
CCOC(=O)c1csc(N/N=C2\CCCc3ccccc32)n1 | 16µM* | ? | 15 | 5% | -2%
Cc1sc2ncnc(Sc3ccccc3C(=O)Nc3ccc(C#N)cc3)c2c1C | 21µM* | 21µM* | -19 | -15% | -12%
CCOC(=O)C1CCN(CC(=O)Nc2c(C(=O)OC)[nH]c3ccc(Cl)cc23)CC1 | 10µM* | 23µM* | 7 | -14% | ?
C=Cn1ccnc1P(=S)(c1ccc2c(c1)c1ccccc1n2CC)c1nccn1C=C | ? | 29µM* | ? | ? | -23%[9.24 µM]
CCOC(=O)N1CCN(S(=O)(=O)c2ccc(C(=O)N(CCCN(C)C)c3nc4ccc(CC)cc4s3)cc2)CC1 | ? | ? | -62* | ? | 16µM*
CC(O)C(NS(=O)(=O)c1ccc(Cl)cc1)C(=O)OCCOc1ccc(F)cc1 (stereo unspecified) | ? | ? | 6 | -1% | -10%
COc1cccc(C(=O)C2CCCN(Cc3ccc(OC)c(Cn4cncn4)c3)C2)c1 (stereo unspecified) | ? | ? | -4 | -2% | -5%
CCN(CC)c1ccc(NC(=S)Nc2ccc(F)cc2)cc1 | 23µM* | ? | ? | -18% | -13%
COc1ccc(C(=O)NC(=C(Cl)Cl)S(=O)(=O)c2ccc(C)cc2)cc1 | ? | ? | -95* | ? | ?
Cc1cccc2cc(CN(Cc3cccs3)C3(c4nnnn4C4CCCC4)CCCC3)c(=O)[nH]c12 | 21µM* | ? | 4 | -1% | 0%
O=C(NCc1ccc(F)cc1)c1cc(C2CCCCN2C(=O)c2ccc(Cl)cc2)on1 (stereo unspecified) | 15µM* | ? | 0 | ? | ?
N/C(Cc1cccs1)=N\OC(=O)COc1ccccc1 | -12% | -10% | -14 | 6% | 19%
CN1C(=O)/C(=C2\SC(N)=NC2=O)c2ccccc21 | 26µM* | 18µM* | -18 | -1% | -1%
COc1cc(C)c(NC(=S)NCCCN2CCOCC2)cc1OC | 1% | 14% | 6 | 10% | 0%
CCc1ccccc1NC(=O)CN(C)C(=O)CSc1nnc(Nc2cccc(C)c2)s1 | ? | -11% | -6 | 6% | 6%
Cc1ccc(NC(=O)/C=C2\NC(=O)CS2)cc1 | -7% | 20% | -26 | 25% | 26%
CCC(=O)N1c2ccccc2CC1C(=O)NCCN1CCN(c2cccc(Cl)c2)CC1 (stereo unspecified) | ? | 23µM* | . | . | .
O=C(Nc1ccc(N2CCN(C(=O)c3ccco3)CC2)cc1)c1ccco1 | 5% | 0% | -3 | 7% | 15%
O=C(NCc1cccc(F)c1)C1CCC(=O)N(CC2CCCCC2)C1 (stereo unspecified) | -15% | 3% | -5 | 0% | 6%
CCn1c(=O)c(=O)n(CC)c2cc(N3CCCCC3)c(NC(=O)c3ccc(OC)c(OC)c3)cc21 | 9.2µM* | 13µM* | . | . | .
COc1ccc(/C=N/Nc2nc3ccccc3s2)cc1O | ? | 17% | -87* | -15% | -18%
COCc1nnc(NC(=O)c2cccc(NC(=O)c3ccccc3)c2)s1 | 21µM* | ? | 33 | -5% | -5%
SMILES | DT40 TDP1 no CPT | TDP1 cell CPT | IL1B secr inh | HT1080NT lethal | HT1080 IDH1KD tx
Cc1ccc(O)c(NC(=S)NC(=O)/C=C/c2ccco2)c1 | 6.5µM* | 7.3µM* | -7 | -26% | -22%
COc1ccc(S(=O)(=O)N2CCCCCC2)cc1Br | -23% | -14% | -5 | -5% | -14%
COc1ccc(C(=O)NNC(=O)c2cc3ccccc3cc2O)cc1 | 13µM* | ? | 140 | -16% | -24%
O=[N+]([O-])c1c(NCCCO)cc(Sc2ccc(Cl)cc2)c2nonc12 | 1.5µM* | 1.3µM* | -106* | 2% | -2%
O=C(NNc1cc(Cl)cc(Cl)c1)c1cccs1 | 18µM* | ? | -15 | ? | ?
CC(C)Oc1cccc(C(=O)Nc2ccc(N3CCN(C)CC3)cc2)c1 | ? | -10% | -15 | -3% | -4%
CCCNc1c(N)n(-c2ccccc2)c(=O)[nH]c1=O | 16µM* | ? | 0 | 11% | 1%
CCOC(=O)C1=C(C)N(C[C@@H]2CC[C@@H](Cc3ccc(-c4ccccc4)cc3)O2)C(=O)NC1c1ccc(-c2ccccc2)cc1 (stereo partly specified) | ? | ? | -3 | 4% | 14%
CCC(=O)c1ccc2c(c1)N(CCCN(C)C)c1ccccc1S2 | 21µM* | ? | ? | 23µM* | 23µM*
COc1ccc(NC(=O)CCN2CCN(Cc3ccccc3)CC2)c(OC)c1 | ? | -2% | 14 | 0% | 7%
COc1ccc(NS(=O)(=O)c2cccc(NC(=O)NC3CCCCC3)c2)cc1 | 23µM* | ? | -69* | ? | -21%
CCC(CC)c1nnc(NC(=O)Cc2ccccc2[N+](=O)[O-])s1 | -21% | 5% | 0 | 1% | -5%

Screening results as filed in PubChem BioAssay.
